Compound activity from PubChem BioAssay.
In the library only some 1.8% were active in any assay of this set; here they are far more common.
EBV gp42 inh: EBV gp42 inhibition; Q1HVG2; Fluorescence polarization binding assay, mP read-out; inhibition, % (tested at 21.74 µM); hit rate 0.42% among 220,000; AID 1085; in the data active = inhibition above about 50%
eIF4H FP inh: inhibitors of RNA binding by human eIF4H | hit rate 0.94% among 290,000 | eIF4H fluorescence polarization binding assay | Q15056 | AID 2012 | inhibition, % at 35 µM;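 note: calls also rest on retests at 20 µM and on dose response follow-up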
PABP polyA inh: blocks human PABP binding to poly(A) RNA; calls only at 35 µM; P11940; AID 2014; hit rate 1% among 290,000; fluorescence polarization;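 note: calls also rest on retests at 20 µM and on dose response follow-up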
Target sequence (P11940 whole entry, looked up): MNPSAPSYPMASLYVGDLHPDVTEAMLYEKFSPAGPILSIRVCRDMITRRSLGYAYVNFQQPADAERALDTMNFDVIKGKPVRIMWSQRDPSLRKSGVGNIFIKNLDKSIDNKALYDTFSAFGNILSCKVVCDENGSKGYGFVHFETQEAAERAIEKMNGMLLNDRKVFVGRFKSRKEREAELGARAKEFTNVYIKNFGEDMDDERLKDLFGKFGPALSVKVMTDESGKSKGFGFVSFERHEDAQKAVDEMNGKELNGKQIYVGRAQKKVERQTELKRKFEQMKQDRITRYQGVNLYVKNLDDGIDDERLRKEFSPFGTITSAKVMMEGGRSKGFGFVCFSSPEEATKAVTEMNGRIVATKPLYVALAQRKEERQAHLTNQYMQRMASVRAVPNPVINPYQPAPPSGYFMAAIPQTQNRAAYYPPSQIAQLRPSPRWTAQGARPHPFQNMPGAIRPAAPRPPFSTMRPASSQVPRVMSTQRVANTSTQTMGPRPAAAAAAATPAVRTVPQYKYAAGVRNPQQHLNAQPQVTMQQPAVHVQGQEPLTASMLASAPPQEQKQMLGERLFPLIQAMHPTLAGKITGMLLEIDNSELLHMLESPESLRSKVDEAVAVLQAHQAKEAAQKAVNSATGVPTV
MEX-5 binding: C. elegans MEX-5 TCR-2 RNA binding activity. MEX-5/FITC-TCR2 RNA binding, fluorescence polarization; active compounds read low. activity score (negative = inhibition of binding), % at 10 µM. Q9XUB2. hit rate 0.38% among 300,000;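 active = inhibition past about -25% in most replicates, and total fluorescence under double the plate's negative control median, limit read from the data; inconclusive = replicates evenly split on the limit, or fluorescence at least double controls; inactive = too little inhibition in most replicates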;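 note: 0% = DMSO and -100% = 5 µM competing unlabeled TCR2 RNA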
MLLE-PAM2 inh: inhibitors of microRNA-mediated deadenylation, human PABP1 MLLE binding; P11940; hit rate 0.36% among 360,000; inhibition, % at 20 µM; AID 588489; GST-MLLE / FITC-PAM2 fluorescence polarization; in the data active = inhibition above about 35%, passing the limit was not always enough;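 note: plate controls were DMSO wells with GST-MLLE for no effect and wells lacking GST-MLLE protein for full effect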
An asterisk follows results filed as active; i = inactive; ? = inconclusive; . = not tested or not shown; + = active, no number. Unless noted, the rule behind the calls is not given here.

SMILES | EBV gp42 inh | eIF4H FP inh | PABP polyA inh | MEX-5 binding | MLLE-PAM2 inh
O=c1[nH]c2cc(Cl)ccc2n1-c1ccccc1 | -3.3 | 11.5 | i | 1.0 | -3.4
O=S1(=O)C[C@@H](N2CCC(Cc3ccccc3)CC2)[C@H](COCc2ccccc2)N1 | . | . | . | . | 10.5
COc1ccc(S(=O)(=O)N2CCCCC2c2cc(C(=O)Nc3ccc4c(c3)OCO4)no2)cc1 (stereo not drawn) | . | . | . | . | -13.1
O=C(NCC1CCCO1)c1[nH]c(C(F)(F)F)nc1-c1ccccc1 (stereo not drawn) | . | . | . | . | 11.6
Cc1cc(O)cc(O)c1/C=N/NC(=O)c1ccc2c(c1)OCCO2 | . | . | . | . | 49.1*
CC1CN(C2CC(C)(C)NC(C)(C)C2)CCC1=O (stereo not drawn) | -30.4 | 2.6 | i | -47.5* | 1.2
O=C(COC(=O)/C=C/c1ccco1)Nc1ncc(Cl)cc1Cl | -4.1 | 78.9* | + | -2.9 | 4.7
CCCn1c(N)c(N(CCOC)C(=O)Cc2ccc(S(=O)(=O)N3CCOCC3)s2)c(=O)[nH]c1=O | . | . | . | -25.6* | 6.0
NC(c1csc(Nc2ccc(C(=O)c3ccccc3)cc2)n1)C1CCCCC1 (stereo not drawn) | . | . | . | . | 6.0
CC1(C)CC(NCc2cccc([N+](=O)[O-])c2)CC(C)(C)N1 | . | 80.8* | + | 4.5 | -2.1
Cc1cc(C)cc(C(=O)NCC(=O)OCC(=O)N2c3ccccc3NC(=O)C2(C)C)c1 | -4.3 | 76.0* | + | -1.1 | 8.2
CCOc1ccccc1N(CC)C(=O)c1cc2c(s1)-c1ccccc1S(=O)(=O)C2 | . | . | . | . | 12.2
Brc1ccc2nc(C3CCCCC3)c(CC3CCCCC3)n2c1 | . | . | . | . | 4.2
N#Cc1c2c(c(NCCCN3CCOCC3)n3c1nc1ccccc13)CCC2 | -19.8 | 93.1* | + | -1.9 | -4.4
O=C(NC(=S)NNS(=O)(=O)c1ccccc1)c1ccccc1[N+](=O)[O-] | 3.9 | 19.8 | i | -5.5 | 45.3*
N=C1/C(=C/c2ccc(-c3cccc(C(=O)O)c3)o2)C(=O)N=C2SC(CC(=O)N3CCOCC3)=NN12 | . | 61.7* | + | -14.7 | -8.3
CCn1c(O)c(C2=c3ccccc3=NC2=O)c2cc(Br)ccc21 | 4.5 | 0.1 | i | 0.3 | .
OCC[C@@H]1C[C@H](O)[C@@H](O)[C@]2(OCc3ccc(CO)cc32)O1 | . | . | . | . | 14.4
CC(=O)Nc1cc(-c2ccncc2)cn2c(-c3ccccc3)cnc12 | . | . | . | . | 5.3
Cc1cc(C)c(-c2c(N)cc(Br)cc2Br)c(N)c1 | . | . | . | . | 1.6
O=C(CCN1CCN(c2ccccc2)CC1)N/N=C/c1ccc(O)c(O)c1O | 57.8* | 94.7 | + | -0.2 | 19.1
Cc1cc(/C=C2/C(=N)N3C(c4ccccc4)=CSC3=NC2=O)c(C)n1-c1ccccc1 | -49.4 | 89.7* | + | 3.1 | -29.1
O=C(Nc1ccc2c(c1)nc1n2CCN(C2CCCCC2)C1)c1ccco1 | 16.0 | 93.8* | i | . | -29.4
COc1ccc(-c2csc(Nc3ccc(Oc4ccccc4)cc3)n2)cc1 | . | . | . | . | -17.3
CC1CN(C(=O)CSc2nc(N)c(NC(=O)c3ccc(C(F)(F)F)cc3)c(=O)[nH]2)CC(C)O1 (stereo not drawn) | . | . | . | . | 5.5
SMILES | EBV gp42 inh | eIF4H FP inh | PABP polyA inh | MEX-5 binding | MLLE-PAM2 inh
CCOC(=O)c1c(/N=C/N(C)C)sc(/C=N/Nc2ccccc2)c1-c1ccccc1Cl | -16.0 | -9.1 | + | 2.3 | -23.2
Cc1ccc(Nc2ccc(C(=O)O)cc2N)cc1 | -7.2 | -5.0 | i | -2.0 | .
Cc1ccc(S(=O)(=O)NCc2ccc3c(c2)cc(C)n3C)cc1 | -1.8 | 57.9* | + | 3.7 | 34.6
COc1ccc(NC(=S)Nc2nc(CC(=O)Nc3ccccc3OC)cs2)cc1 | 2.5 | -4.3 | i | -0.6 | 33.8
O=C1c2sccc2-c2cccc3cccc1c23 | . | . | . | . | 66.5*
CCN(CC)c1ccc(/C=C/c2nc3ccccc3s2)cc1 | -20.5 | ? | ? | -31.8* | .
O=C1CC(c2ccco2)CC(O)=C1C=Nc1cc(Cl)cc(Cl)c1 (stereo not drawn) | -18.2 | 54.5 | i | -1.2 | 14.1
CN(C)S(=O)(=O)c1cccc(NC(=O)COC(=O)/C=C/c2ccc(Br)o2)c1 | -2.7 | ? | + | 1.3 | -4.3
O=C(O)c1ccc(Cl)c(NC(=S)NC(=O)c2ccccc2[N+](=O)[O-])c1 | -12.7 | -1.2 | i | -1.7 | 46.8*
CCOC(=O)C1=C[C@@H](C(C)(C)C)N(S(=O)(=O)c2ccc(C)cc2)[C@H]1c1ccc(Cl)c(Cl)c1 | . | . | . | . | 10.6
Cc1[nH]c2c(C)cccc2c1CC(=O)O | -5.7 | 7.2* | i | 1.0 | -4.3
COc1cccc(CN2CCC2(C)C(=O)Nc2cccc(Oc3ccccc3)c2)c1F (stereo not drawn) | . | . | . | . | -1.6
COc1cc(OCc2ccccc2)c(CC(=O)O)c([N+](=O)[O-])c1 | . | . | . | . | 4.1
